Vif imaging: HIV Vif inhibition; inhibition, % at 7.49 µM; AID 602346; actives 0.35% (n = 340,000); HEK293T cells, Vif self-association by quenched fluorescence, imaging, 24 h; in the data active = inhibition above about 50%, passing the limit was not always enough
PvdQ acylase: blocks Pseudomonas aeruginosa PvdQ acylase activity. actives 0.063% (n = 340,000). inhibition, % at 10 µM. AID 488965. purified PvdQ acylase, fluorescence plate reader; in the data active = inhibition above about 30%, passing the limit was not always enough
ERp5 block: blocks human ERp5 reductase activity on insulin; Q15084; ERp5 insulin aggregation, absorbance 650 nm, 90 min; inhibition, % at 9.99 µM; actives 0.05% (n = 350,000); AID 651711;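 active = mean replicate inhibition above about 25%, with every replicate also reaching it, limit read from the data, passing the limit was not always enough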
Target sequence (Q15084 whole entry, looked up): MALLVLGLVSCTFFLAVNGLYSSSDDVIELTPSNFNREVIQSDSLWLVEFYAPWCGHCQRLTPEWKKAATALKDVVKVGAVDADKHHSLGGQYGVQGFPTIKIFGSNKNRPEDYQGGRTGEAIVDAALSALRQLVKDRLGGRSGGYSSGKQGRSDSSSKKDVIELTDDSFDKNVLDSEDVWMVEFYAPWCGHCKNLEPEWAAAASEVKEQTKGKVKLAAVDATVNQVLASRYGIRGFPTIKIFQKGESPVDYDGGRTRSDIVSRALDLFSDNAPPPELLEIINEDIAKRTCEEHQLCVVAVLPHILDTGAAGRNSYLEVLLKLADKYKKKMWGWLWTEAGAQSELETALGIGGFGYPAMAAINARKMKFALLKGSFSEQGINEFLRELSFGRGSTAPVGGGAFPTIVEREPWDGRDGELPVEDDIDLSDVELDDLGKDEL
AI-2 QS mod: modulators of Vibrio harveyi AI-2 quorum sensing system; Vibrio harveyi JMH597 AI-2 luminescence/OD600 ratio, 9 h; active compounds read low; strain lacks LuxN and CqsS sensors; 0 = neutral-control median; activity change, % at 7.5 µM; actives 0.4% (n = 300,000); in the data active = activity change below about -75%, passing the limit was not always enough;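 also: luminescence divided by OD600 gain over 9 h not by final OD600 alone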
PDI turbidity: blocks human protein disulfide isomerase activity. P07237. PDI insulin aggregation turbidity, A650, 90 min. inhibition, % at 10 µM. actives 0.052% (n = 350,000). AID 588391;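 active = mean inhibition across replicates of 30% or more, whatever share of single replicates reach that level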
Numbers stand for hits. Only some compounds are listed: those with a hit (about 0.64% of all), similar ones and a draw of the others.

Results for C[C@H]1CN([C@@H](C)CO)C(=O)Cc2cc(NC(=O)Nc3ccc(C(F)(F)F)cc3)ccc2O[C@@H]1CN(C)Cc1ccc(Cl)c(Cl)c1 ?
ERp5 block: inactive

What do the screens show for `N/C(=N\OC(=O)CCCOc1ccccc1)c1ccncc1`?
Vif imaging: inactive; PvdQ acylase: inactive; ERp5 block: inactive; AI-2 QS mod: inactive; PDI turbidity: inactive

What do the screens show for `Cc1noc(C)c1NC(=O)Nc1ccc2c(c1)C(=O)N([C@@H](C)CO)C[C@@H](C)[C@H](CN(C)C(=O)CCCN(C)C)OCCCC[C@@H](C)O2`?
ERp5 block: inactive

How did CC(Sc1nnc(-c2ccccc2F)n1C)C(=O)NC1CCCCC1 (stereo not given) do in these assays?
Vif imaging: inactive; PvdQ acylase: 30; ERp5 block: inactive; PDI turbidity: inactive

How did CCc1ccc(C(=O)Nn2cnc3ccccc3c2=O)cc1 do in these assays?
Vif imaging: inactive; PvdQ acylase: inactive; ERp5 block: inactive; AI-2 QS mod: -80; PDI turbidity: inactive

What do the screens show for `Cc1sc2ncnc(N/N=C/c3cccc(O)c3)c2c1C`?
Vif imaging: inactive; PvdQ acylase: inactive; AI-2 QS mod: inactive; PDI turbidity: inactive

What do the screens show for `O=C(C[n+]1ccccc1)N/N=C/c1cc(Br)cc(Br)c1O`?
Vif imaging: inactive; PvdQ acylase: inactive; AI-2 QS mod: -149; PDI turbidity: inactive

Results for COc1cc(N2CCCC2)c(OC)cc1/C=C(/C#N)c1ccc(F)cc1 ?
Vif imaging: 63.1; PvdQ acylase: inactive; AI-2 QS mod: inactive; PDI turbidity: inactive

Results for Cc1cccc(C(=O)NNC(=S)NC(=O)c2ccccc2)c1 ?
Vif imaging: inactive; PvdQ acylase: inactive; ERp5 block: inactive; AI-2 QS mod: inconclusive; PDI turbidity: inactive

How did O=C(/C=C/c1ccccc1)NNC(=O)c1cccc(Cl)c1 do in these assays?
Vif imaging: inactive; PvdQ acylase: inactive; AI-2 QS mod: inactive; PDI turbidity: inactive

How did O=C(C[C@@H]1CC[C@H]2[C@@H](COC[C@@H](O)CN2C(=O)Nc2ccccc2)O1)NCCCN1CCOCC1 do in these assays?
ERp5 block: inactive

Results for CN1CCN(C(c2ccccn2)c2cc(Cl)c3cccnc3c2O)CC1 (stereo not given) ?
Vif imaging: inactive; PvdQ acylase: inactive; ERp5 block: inactive; AI-2 QS mod: inactive; PDI turbidity: inactive

Results for Cc1ccc(C(c2cc(Cl)c3cccnc3c2O)N2CCN(C)CC2)cc1 (stereo not given) ?
Vif imaging: 54.0; PvdQ acylase: inactive; AI-2 QS mod: -169.4; PDI turbidity: inactive

How did Cc1ccc(NCc2ccccc2F)cc1 do in these assays?
Vif imaging: inactive; PvdQ acylase: inactive; AI-2 QS mod: inactive; PDI turbidity: inactive

What do the screens show for `CC1(C)CC(=O)C(/C=N/n2c(C(F)(F)F)nc3ccccc3c2=O)=C(O)C1`?
Vif imaging: 85.5; PvdQ acylase: inactive; ERp5 block: inactive; AI-2 QS mod: inactive; PDI turbidity: inactive

Results for CN1C(=O)NC(c2ccccc2)C2=C1CN(c1cccc(C(F)(F)F)c1)C2=O (stereo not given) ?
Vif imaging: inactive; PvdQ acylase: inactive; AI-2 QS mod: inactive; PDI turbidity: 30.6

How did Oc1c(C(c2ccc(Cl)cc2)N2CCCC2)cc(Cl)c2cccnc12 (stereo not given) do in these assays?
Vif imaging: inactive; PvdQ acylase: inactive; ERp5 block: inactive; AI-2 QS mod: -120.6; PDI turbidity: inactive

Results for COc1ccc(O)c(/C=N/NS(=O)(=O)c2ccc(C)cc2)c1 ?
Vif imaging: inactive; PvdQ acylase: inactive; ERp5 block: inactive; AI-2 QS mod: inactive; PDI turbidity: inactive

How did COc1ccc(C(=O)Nc2ccc(OC)c([N+](=O)[O-])c2)cc1Br do in these assays?
Vif imaging: inactive; PvdQ acylase: inactive; ERp5 block: inactive; AI-2 QS mod: inactive; PDI turbidity: inactive

How did Cc1ccc(NC(=O)CCC(=O)NNC(=O)NC2CCCCC2)c(C)c1 do in these assays?
Vif imaging: 79; PvdQ acylase: inactive; ERp5 block: inactive; AI-2 QS mod: inactive; PDI turbidity: inactive

What do the screens show for `CCCNC(=O)N1CC2(CN(Cc3cccc(OC)c3)C2)c2c(n(C)c3cc(OC)ccc23)[C@H]1CO`?
ERp5 block: inactive

Results for CSc1nnc(-c2ccc([N+](=O)[O-])cc2)o1 ?
Vif imaging: inactive; PvdQ acylase: 57.6; ERp5 block: inactive; AI-2 QS mod: inactive; PDI turbidity: inactive

What do the screens show for `O=C(c1cccnc1)N1CC(=O)N2[C@H](CO)[C@@H](c3ccc(-c4ccccc4F)cc3)[C@H]2C1`?
ERp5 block: inactive

Results for CCC(=O)NNC(=O)CCC(=O)Nc1ccc(C)cc1C ?
Vif imaging: inactive; PvdQ acylase: inactive; ERp5 block: inactive; AI-2 QS mod: inactive; PDI turbidity: inactive

How did CC(=O)c1ccc(NC(=O)C2CC(c3ccc(F)cc3)=NO2)cc1 (stereo not given) do in these assays?
Vif imaging: inactive; PvdQ acylase: inactive; AI-2 QS mod: inactive; PDI turbidity: inactive

What do the screens show for `O=C(NCc1ccc(F)cc1)c1nc(-c2cccs2)no1`?
Vif imaging: inactive; PvdQ acylase: inactive; ERp5 block: inactive; AI-2 QS mod: -76.1; PDI turbidity: inactive

Results for O=C(Nc1ccc(F)cc1)N1C[C@@H]2[C@H](c3ccccc31)[C@@H](CO)N2C(=O)Cc1cccnc1 ?
ERp5 block: inactive

What do the screens show for `COCC(=O)Nc1ccc2c(c1)OC[C@H](C)N(C(=O)COC)C[C@H](C)[C@@H](OC)CN(C)C2=O`?
ERp5 block: inactive

How did Cc1cccc(OCC(=O)O/N=C(\N)c2ccccn2)c1C do in these assays?
PvdQ acylase: inactive; AI-2 QS mod: -93.4; PDI turbidity: inactive

What do the screens show for `C[C@@H]1CN([C@H](C)CO)C(=O)c2cccc(NS(=O)(=O)c3ccc(F)cc3)c2O[C@@H]1CN(C)Cc1ccc(-c2ccccc2)cc1`?
ERp5 block: inactive

What do the screens show for `Cc1ccc(NC(=O)c2cc(S(=O)(=O)Nc3ccc(C)cc3)cs2)cc1`?
Vif imaging: inactive; PvdQ acylase: inactive; AI-2 QS mod: -79; PDI turbidity: inactive

How did O=C(O)CCCCn1c(SCc2cc(=O)n3cc(Cl)ccc3n2)nc2ccsc2c1=O do in these assays?
Vif imaging: inactive; PvdQ acylase: inactive; ERp5 block: inactive; AI-2 QS mod: inactive; PDI turbidity: inactive

Results for COc1ccc(NC(=O)Nc2ccc3c(c2)C(=O)N([C@@H](C)CO)C[C@H](C)[C@H](CN(C)C(=O)C2CCCCC2)OCCCC[C@@H](C)O3)cc1 ?
ERp5 block: inactive

Results for CS(=O)(=O)c1ccc(C(=O)OCC(=O)N2CCN(CCC3CCCCC3)CC2)cc1[N+](=O)[O-] ?
Vif imaging: inactive; ERp5 block: inactive; PDI turbidity: 91

Results for COC(=O)c1ccc(NCc2cc(O)ccc2O)cc1O ?
Vif imaging: 85; PvdQ acylase: inactive; ERp5 block: inactive; PDI turbidity: inactive

Results for N/C(=N\OC(=O)C1CC1)c1ccc([N+](=O)[O-])s1 ?
Vif imaging: inactive; PvdQ acylase: inactive; ERp5 block: inactive; AI-2 QS mod: -88; PDI turbidity: inactive

Screens as filed in PubChem BioAssay.
